IDE exosite FP – exo-site inhibitors of human insulin-degrading enzyme; purified IDE, FL-6b probe fluorescence polarization; active compounds read low; z-score at 20 µM; actives 6.3% (n = 17,000); AID 1259349;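 active = z-score of -3 or lower, meaning strong loss of probe binding signal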;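 also: His-tagged human IDE residues 42-1019 made in E. coli with 30 nM FL-6b probe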
The depositor's hits bear a star. The list is a sample of the results.

SMILES	IDE exosite FP
O=C(Cc1ccccc1)N1CCCCN2[C@H](CO)[C@H](c3ccc(C#CC4(O)CCCC4)cc3)[C@H]2C1	4.62
O=C(Cc1ccccn1)N1CCCCN2[C@H](CO)[C@@H](c3ccc(-c4ccc(F)cc4)cc3)[C@@H]2C1	0.0329
O=C(Cc1ccncc1)N1CCCCN2[C@@H](CO)[C@H](c3ccc(C#Cc4ccccc4F)cc3)[C@@H]2C1	-0.409
O=C(Cc1ccccc1)N1CCCCN2[C@@H](CO)[C@@H](c3ccc(-c4ccccc4)cc3)[C@@H]2C1	2.42
C/C=C/c1ccc(C2[C@@H]3CN(C(=O)c4cnccn4)C[C@H]2N3)cc1 (some centres undefined)	-0.286
C/C=C/c1ccc([C@@H]2[C@H]3CN(C(=O)Cc4ccncc4)CCCCN3[C@H]2CO)cc1	2.83
O=C(Cc1ccccc1)N1CCCCN2[C@@H](CO)[C@@H](c3ccc(C#Cc4ccccc4)cc3)[C@@H]2C1	-1.28
O=C(Cc1ccccc1)N1CCCCN2[C@H](C1)[C@H](c1ccc(-c3ccccc3)cc1)[C@@H]2CO	2.24
